From PubChem BioAssay (Tox21)
Where “and” joins values, the source holds several entries; their conditions need not be identical. Equal values may be shown once. Values without a mark were called inactive. Inconclusive results are not listed. A call without a number means that no potency is given here. Calls of active or inactive are those of the source. Unless noted, the call rests on the fitted dose curve; in most records, active means well fitted curve in the direction sought with a large enough effect in the repeat runs; inconclusive means weak or mixed curves; inactive means no such curve, though single readings can be large; an effect the other way counts as inactive or inconclusive. Non-standard residues stand in square brackets, D forms with d. Residues, ends and D or L forms follow the SMILES beside them. *: point of attachment. Sta = CC(C)C[C@H](N)[C@@H](O)CC(=O)O; Isovaleryl = CC(C)CC(=O)*

What was measured:
[1] = qHTS assay to identify small molecule antagonists of the glucocorticoid receptor (GR) signaling pathway - cell viability counter screen (AID 720693); further: nearly all actives have a fitted effect of over 55% in size
[2] = qHTS assay for identifying genotoxic compounds that show differential cytotoxicity against isogenic chicken DT40 cell lines with known DNA damage response pathways - wild type cell line (AID 743012); further: nearly all actives have a fitted effect of over 60% in size; further: potency means the concentration at half of the fitted maximal effect
In short: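 First, wild type DT40 cells were plated at 300 per well and equilibrated about 0.5 h at 37 C/5% CO2. Next, compounds in DMSO were added and exposure lasted 40 h. Finally, CellTiter-Glo was added for 30 min at room temperature and luminescence recorded.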

[3] = qHTS assay for identifying genotoxic compounds that show differential cytotoxicity against isogenic chicken DT40 cell lines with known DNA damage response pathways - Rev3 mutant cell line (AID 743014); further: nearly all actives have a fitted effect of over 55% in size; further: potency means the concentration at half of the fitted maximal effect
[4] = qHTS assay for identifying genotoxic compounds that show differential cytotoxicity against isogenic chicken DT40 cell lines with known DNA damage response pathways - Rad54/Ku70 mutant cell line (AID 743015); further: nearly all actives have a fitted effect of over 60% in size; further: potency means the concentration at half of the fitted maximal effect
[5] = qHTS assay to identify small molecule antagonists of the androgen receptor (AR) signaling pathway - cell viability counter screen (AID 743033; further: nearly all actives have a fitted effect of over 45% in size)
[6] = qHTS assay to identify small molecule antagonists of the thyroid receptor (TR) signaling pathway - cell viability counter screen (AID 743064); further: nearly all actives have a fitted effect of over 50% in size
In short: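 Viability of T3-stimulated (1 nM final) GH3.TRE-Luc cells is measured by CellTiter-Fluor fluorescence after 23.5 h compound exposure at 37 °C plus 30 min reagent incubation.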

[7] = qHTS assay to identify small molecule antagonists of the androgen receptor (AR) signaling pathway using the MDA cell line - cell viability counter screen (AID 743041; further: nearly all actives have a fitted effect of over 45% in size)
In short: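 Same-well cytotoxicity was assessed by CellTiter-Fluor in MDA-kb2 AR-luc cells after 16 h of compound treatment under R1881 agonism.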

[8] = target: Androgen receptor (Homo sapiens) (UniProt P10275); assay: qHTS assay to identify small molecule antagonists of the androgen receptor (AR) signaling pathway (AID 743035; active means well fitted inhibition curve with a large enough effect in the signal ratio in the repeat runs, not every such curve was filed as active; the % refers to the signal ratio)
Androgen receptor (Homo sapiens), sequence (P10275 whole entry, looked up): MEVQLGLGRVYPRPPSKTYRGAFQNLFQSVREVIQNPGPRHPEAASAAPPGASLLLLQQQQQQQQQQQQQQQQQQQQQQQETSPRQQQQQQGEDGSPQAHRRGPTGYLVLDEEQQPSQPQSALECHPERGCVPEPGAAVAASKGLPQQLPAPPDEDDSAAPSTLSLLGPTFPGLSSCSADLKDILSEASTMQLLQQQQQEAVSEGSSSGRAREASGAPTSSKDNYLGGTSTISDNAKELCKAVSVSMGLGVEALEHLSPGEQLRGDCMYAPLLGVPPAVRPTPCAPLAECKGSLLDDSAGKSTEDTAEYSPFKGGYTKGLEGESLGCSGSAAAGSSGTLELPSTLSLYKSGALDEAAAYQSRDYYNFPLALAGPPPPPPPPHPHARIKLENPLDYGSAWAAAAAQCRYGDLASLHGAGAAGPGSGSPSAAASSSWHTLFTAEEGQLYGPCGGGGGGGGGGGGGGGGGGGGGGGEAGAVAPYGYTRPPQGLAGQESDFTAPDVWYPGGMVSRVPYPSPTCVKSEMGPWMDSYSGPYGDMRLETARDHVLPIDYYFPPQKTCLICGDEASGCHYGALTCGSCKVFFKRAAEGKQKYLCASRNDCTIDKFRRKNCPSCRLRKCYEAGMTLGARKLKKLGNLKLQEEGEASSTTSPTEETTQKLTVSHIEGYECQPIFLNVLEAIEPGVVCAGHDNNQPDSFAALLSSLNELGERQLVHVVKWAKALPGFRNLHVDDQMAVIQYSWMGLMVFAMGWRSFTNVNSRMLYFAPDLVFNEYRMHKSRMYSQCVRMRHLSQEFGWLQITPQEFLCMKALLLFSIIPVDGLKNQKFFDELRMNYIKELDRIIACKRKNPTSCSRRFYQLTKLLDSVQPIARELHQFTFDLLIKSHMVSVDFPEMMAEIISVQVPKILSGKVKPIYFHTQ
In short: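 Beta-lactamase FRET read (2 h RT incubation with LiveBLAzer B/G) following 16 h of compound plus R1881 treatment of AR-UAS-bla HEK293 cells, which had been pre-incubated 4 h at 37C.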

[9] = target: Androgen receptor (Homo sapiens) (UniProt P10275); assay: qHTS assay to identify small molecule agonists of the androgen receptor (AR) signaling pathway using the MDA cell line (AID 743040; further: nearly all actives have a fitted effect of over 20% in size)
In short: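 Human breast carcinoma MDA-kb2 reporter cells (MMTV-luc, AR/GR elements) were treated for 16 h at 37C in 0% CO2 following a 5 h settling period. Signal was quantified by ONE-Glo luminescence.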

[10] = target: Androgen receptor (Homo sapiens) (UniProt P10275); assay: qHTS assay to identify small molecule antagonists of the androgen receptor (AR) signaling pathway using the MDA cell line (AID 743042; further: nearly all actives have a fitted effect of over 55% in size)
In short: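 MDA-kb2 breast carcinoma cells carrying MMTV-luciferase (AR/GR responsive) were co-treated with compounds and the agonist R1881 for 16 h at 37C. Inhibition read as ONE-Glo luminescence; CellTiter-Fluor fluorescence measured in parallel for cytotoxicity.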

Structure (SMILES) | outcome [1] | Potency [2] | Potency [3] | Potency [4] | outcome [5] | Potency [6] | outcome [7] | outcome [8] | outcome [9] | outcome [10]
CCCC[O][Al]([O]CCCC)[O]CCCC | inactive | inactive | inactive | inactive | inactive | inactive | – | – | – | –
Cc1cc(C)c(N)c(Cl)c1 | inactive | inactive | inactive | inactive | inactive | inactive | – | – | – | –
C=CCCCCCCCCCCCCCC | inactive | inactive | inactive | inactive | – | inactive | inactive | – | – | –
CCCc1ccc(O)c(OC)c1 | inactive | inactive | inactive | inactive | inactive | inactive | inactive | – | – | –
C=CCN1CCc2nc(N)sc2CC1 | inactive | inactive | inactive | inactive | – | inactive | inactive | inactive | inactive | inactive
CCCCOCCCC | inactive | inactive | inactive | inactive | inactive | inactive | inactive | – | – | –
CCN(CC)CC | inactive | inactive | inactive | inactive | inactive | inactive | inactive | – | – | –
C[C@@H]1CC[C@@]2(OC1)O[C@H]1C[C@H]3[C@@H]4CC[C@H]5C[C@@H](O)CC[C@]5(C)[C@H]4CC(=O)[C@]3(C)[C@H]1[C@@H]2C | inactive | inactive | inactive | inactive | inactive | inactive | inactive | – | – | –
C[C@]12C=CC(=O)C=C1[C@@H](F)C[C@@H]1[C@@H]2[C@@H](O)C[C@@]2(C)[C@H]1CC[C@]2(O)C(=O)CO | inactive | 18.8 µM (active) | 18.8 µM (active) | 23.7 µM (active) and 26.6 µM (active) | inactive | inactive | inactive | – | – | –
O=CN1CCCCC1 | inactive | inactive | inactive | inactive | inactive | inactive | inactive | – | – | –
CC(O)C(CO)C(C)O (configuration not stated) | inactive | inactive | inactive | inactive | – | inactive | inactive | inactive | inactive | inactive
C=CC(C)(CCC=C(C)C)OC(=O)C(C)C (configuration not stated) | inactive | inactive | inactive | inactive | inactive | inactive | – | – | – | –
CC(C)(C)C(=O)CC(=O)C(C)(C)C | inactive | inactive | inactive | inactive | inactive | inactive | inactive | – | – | –
C=COCCCCO | inactive | inactive | inactive | inactive | – | inactive | inactive | – | – | –
CC(=O)OCC(=O)[C@@]1(O)CC[C@H]2[C@@H]3CCC4=CC(=O)C=C[C@]4(C)[C@H]3[C@@H](O)C[C@@]21C | inactive | inactive | inactive | – | – | – | inactive | – | – | –
O=Cc1ccc(C(=O)O)cc1 | inactive | inactive | – | inactive | inactive | inactive | inactive | – | – | –

Structure (SMILES) | outcome [1] | Potency [2] | Potency [3] | Potency [4] | outcome [5] | Potency [6] | outcome [7] | outcome [8] | outcome [9] | outcome [10]
CCCC(C)C(O)CC (configuration not stated) | inactive | inactive | inactive | inactive | – | inactive | inactive | – | – | –
Nc1nc(Cl)cc(Cl)n1 | inactive | inactive | inactive | – | inactive | – | inactive | – | – | –
C/C(Cl)=C/CCl | inactive | inactive | – | inactive | inactive | inactive | inactive | inactive | – | inactive
COc1cc(OC)cc(OC)c1 | inactive | inactive | – | inactive | inactive | inactive | inactive | inactive | inactive | inactive
CC(C)OCCO | inactive | inactive | inactive | inactive | – | inactive | inactive | – | – | –
Cc1ccccc1C#N | inactive | inactive | – | inactive | inactive | inactive | inactive | – | – | –
CCCCNCC | inactive | inactive | – | inactive | inactive | – | inactive | – | – | –
Cc1ccc(NC(N)=O)cc1 | inactive | inactive | inactive | inactive | – | inactive | inactive | – | – | –
O=S(=O)(O)c1ccc(Cl)cc1 | inactive | inactive | – | inactive | inactive | inactive | inactive | – | – | –
CCCCN1C(=O)c2ccccc2C1=O | inactive | inactive | inactive | inactive | – | inactive | inactive | – | – | –
CN(C)CCc1c[nH]c2ccc(C[C@H]3COC(=O)N3)cc12 | inactive | inactive | inactive | inactive | – | inactive | inactive | – | – | –
CCOC(=O)[C@H](CCc1ccccc1)N[C@H]1CS[C@H](c2cccs2)CN(CC(=O)O)C1=O | inactive | inactive | – | inactive | inactive | inactive | – | inactive | inactive | inactive
O=c1c(O)c(O)c1=O | inactive | inactive | inactive | inactive | – | inactive | inactive | – | – | –
CCC(C)SSC(C)CC (configuration not stated) | inactive | inactive | inactive | inactive | – | inactive | inactive | – | – | –
CC(C)CC(=O)N[C@H](C(=O)N[C@H](C(=O)N[C@@H](CC(C)C)[C@@H](O)CC(=O)N[C@@H](C)C(=O)N[C@@H](CC(C)C)[C@@H](O)CC(=O)O)C(C)C)C(C)C (Isovaleryl-VV[Sta]A[Sta]-OH) | inactive | inactive | – | inactive | inactive | inactive | inactive | – | – | –
